Compounds without any hit were thinned out: in the full panel of roughly 79,000, 15% have a hit. Values without a mark were called inactive. Rule as the data show it: active = growth inhibition above about 70%; inactive = the rest. Where a SMILES comes first, the peptide text is derived from it. [ ]: non-standard residue; d: D form. The star is where a group is joined. Cbz = O=C(OCc1ccccc1)*; Nva = CCC[CH](N)C(=O)O
test: NCI Yeast Anticancer Drug Screen. Data for the sgs1 mgt1 strain (AID 161);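 also: 0% = growth of cultures given vehicle only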; conditions: S. cerevisiae sgs1 mgt1 strain, at 50.0 µM, stronger effect = higher value
Method in brief: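 Read-out: growth inhibition vs vehicle controls. Cells: mutant yeast strain deficient in DNA damage repair.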

Compound | growth inhibition [%]
CCCCCCCCCOc1ccc2ccccc2c1 | 22.4
CCCC(NC(=O)OCc1ccccc1)C(=O)NC(C(=O)O)C(C)CC (stereo unspecified) (Cbz-[Nva]-Ile-OH; configuration not given here) | 2.75
Cc1ccccc1N1C(=O)[N+]2(CCCCC2)N=C1[O-] | -13.3
CCC([NH-])(CC)C[NH-].[Cl][Pt+2][Cl] | -31.4
O=c1[nH]c(=O)n(C2CC(O)C(CO)O2)cc1OCC1CCCCC1 (stereo unspecified) | -13.3
CN(C)NC(=O)CC#N | -4.45
COC(=N)c1ncn(Cc2ccccc2)c1N | -11.9
COC(=O)C1=C(C(=O)OC)SC(=C2C3=C(SC(C(=O)OC)=C(C(=O)OC)S3)c3ccccc32)S1 | 21.9
Cc1ccc(-c2c(C#N)c(-c3ccc(Cl)cc3)c(C#N)c(=O)n2NS(=O)(=O)c2ccc(C)cc2)cc1 | 30.4
CC12CCCCC1C(C(C)(C)OC(=O)c1ccc([N+](=O)[O-])cc1)CC2 (stereo unspecified) | 17.4
Ic1ccccc1 | -41.4
O=C/C=C/c1ccc2c(c1)OC(CO)C(c1ccc(O)c(O)c1)O2 (stereo unspecified) | 6.7
Cc1c(Cl)ccc2c1NC(=O)C2(O)CC(=O)c1ccccc1 (stereo unspecified) | 35.9
CCOC(=O)/C(C#N)=C/Nc1ccncc1 | 16.2
COC(=O)C1CN=CN1CCc1ccccc1 (stereo unspecified) | 5.25
Cc1nc(C)c(N2CCN(S(N)(=O)=O)CC2)c(=O)[nH]1 | -30.8

Source: PubChem BioAssay (NCI)
